Over roughly 2,900 compounds, “NF-kB SEAP reporter activity, fold change vs agonist alone” has its median near 0.99; the highest 2% begin near 2.6. The full list was thinned out, with the highest values kept by preference.
Key:
[1] = tested on: RAW-Dual; assay: NF-kB SEAP reporter activity, fold change vs agonist alone; higher = enhanced NF-kB activity
Summary of the method: (§1)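 RAW-Dual macrophages were seeded in DMEM at 50,000 cells/well in 384-well plates, given 50 nL of library stock by pin tool, and given a PRR agonist 1 h later. Plates were held at 37 °C, 5% CO2 for 20 hours, after which supernatant was read for IRF by QuantiLuc luminescence and for NF-κB by QuantiBlue absorbance at 620 nm. Reporter activity is expressed as fold change over wells that received agonist alone. A well was called cytotoxic when IncuCyte confluency fell below 70% of agonist controls in both mask sets.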

[2] = tested on: RAW-Dual; assay: NF-kB SEAP reporter activity, fold change vs agonist alone; cytotoxicity flag (confluency mask): not cytotoxic; higher = enhanced NF-kB activity
Summary of the method: as §1

[3] = tested on: RAW-Dual; assay: NF-kB SEAP reporter activity, fold change vs agonist alone; cytotoxicity flag (confluency mask): cytotoxic (confluency <70% of control); higher = enhanced NF-kB activity
Summary of the method: as §1

[4] = library stock concentration (final ~1000-fold dilution): 10 mM, cytotoxicity flag (confluency mask): not cytotoxic, agonist: Imiquimod (TLR7) […]
[5] = library stock concentration (final ~1000-fold dilution): 10 mM, cytotoxicity flag (confluency mask): not cytotoxic, agonist: MPLA (TLR4) […]
[6] = agonist: ODN 1826 (TLR9) 0.5 ug/mL
[7] = agonist: Pam2CSK4 (TLR2/6) 0.1 ug/mL
[8] = agonist: Pam3CSK4 (TLR2/1) 0.1 ug/mL
[9] = library stock concentration (final ~1000-fold dilution): 10 mM, cytotoxicity flag (confluency mask): cytotoxic (confluency <70% of control), agonist: Imiquimod (TLR7) […]
[10] = library stock concentration (final ~1000-fold dilution): 10 mM, cytotoxicity flag (confluency mask): cytotoxic (confluency <70% of control), agonist: MPLA (TLR4) […]

## COCC(NC(=O)c1cnc(C)s1)C(=O)NC(COC)C(=O)NC(Cc1ccccc1)C(=O)C1(C)CO1 (stereo unspecified)
[1]; [4]
  NF-kB SEAP reporter activity: 2.34
[1]; [5]
  NF-kB SEAP reporter activity: 1.21

## COCC(NC(=O)c1cnc(C)s1)C(=O)NC(COC)C(=O)NC(Cc1ccccc1)C(=O)C1(C)CO1 (stereo unspecified) (library stock concentration (final ~1000-fold dilution): 10 mM)
[2]; agonist: LPS (TLR4) 0.1 ug/mL
  NF-kB SEAP reporter activity: 0.377
[2]; [6]
  NF-kB SEAP reporter activity: 1.25
[2]; [7]
  NF-kB SEAP reporter activity: 0.279
[2]; [8]
  NF-kB SEAP reporter activity: 0.692

## COc1cc(N2CCN(C)CC2)ccc1Nc1nccc(-c2cn(C)c3cnccc23)n1 (library stock concentration (final ~1000-fold dilution): 10 mM)
[2]; agonist: LPS (TLR4) 0.1 ug/mL
  NF-kB SEAP reporter activity: 1.02
[2]; [6]
  NF-kB SEAP reporter activity: 0.192
[2]; [7]
  NF-kB SEAP reporter activity: 1.14
[2]; [8]
  NF-kB SEAP reporter activity: 1.44

## Cc1nc(N)sc1-c1ccnc(Nc2ccc(N3CCOCC3)cc2)n1 (library stock concentration (final ~1000-fold dilution): 10 mM)
[2]; agonist: LPS (TLR4) 0.1 ug/mL
  NF-kB SEAP reporter activity: 0.713
[2]; [6]
  NF-kB SEAP reporter activity: 0.256
[2]; [7]
  NF-kB SEAP reporter activity: 0.401
[2]; [8]
  NF-kB SEAP reporter activity: 0.522

## CC(C)(O)CNc1nc(Nc2ccnc(C(F)(F)F)c2)nc(-c2cccc(C(F)(F)F)n2)n1
[1]; [4]
  NF-kB SEAP reporter activity: 1.19
[1]; [5]
  NF-kB SEAP reporter activity: 1.28

## CC(C)(O)CNc1ncc(-c2ccnc(Nc3ccnc(Cl)c3)n2)c(CC2CC2)n1 (library stock concentration (final ~1000-fold dilution): 10 mM)
[2]; agonist: LPS (TLR4) 0.1 ug/mL
  NF-kB SEAP reporter activity: 5.81
[2]; [6]
  NF-kB SEAP reporter activity: 0.935
[2]; [7]
  NF-kB SEAP reporter activity: 1.41
[2]; [8]
  NF-kB SEAP reporter activity: 1.8

## Nc1ncc(-c2ccnc(Nc3ccncc3)n2)c(CC2CC2)n1
[1]; [9]
  NF-kB SEAP reporter activity: 0.641
[1]; [10]
  NF-kB SEAP reporter activity: 2.13

## CC(C)(O)CNc1nc(Nc2ccnc(C(F)(F)F)c2)nc(-c2cccc(C(F)(F)F)n2)n1 (library stock concentration (final ~1000-fold dilution): 10 mM)
[2]; agonist: LPS (TLR4) 0.1 ug/mL
  NF-kB SEAP reporter activity: 1.51
[2]; [6]
  NF-kB SEAP reporter activity: 1.61
[2]; [7]
  NF-kB SEAP reporter activity: 1.09
[2]; [8]
  NF-kB SEAP reporter activity: 1.59

## COc1cc(N2CCN(C)CC2)ccc1Nc1nccc(-c2cn(C)c3cnccc23)n1
[1]; [4]
  NF-kB SEAP reporter activity: 0.285
[1]; [5]
  NF-kB SEAP reporter activity: 1.58

## CC(C)(O)CNc1ncc(-c2ccnc(Nc3ccncc3)n2)c(CC2CC2)n1
[1]; [4]
  NF-kB SEAP reporter activity: 0.914
[1]; [5]
  NF-kB SEAP reporter activity: 2.18

## CC(C)(O)CNc1ncc(-c2ccnc(Nc3ccnc(Cl)c3)n2)c(CC2CC2)n1
[1]; [4]
  NF-kB SEAP reporter activity: 0.784
[1]; [5]
  NF-kB SEAP reporter activity: 2.07

## Cc1nc(N)sc1-c1ccnc(Nc2ccc(N3CCOCC3)cc2)n1
[1]; [4]
  NF-kB SEAP reporter activity: 0.996
[1]; [5]
  NF-kB SEAP reporter activity: 1.39

## CC(C)(O)CNc1ncc(-c2ccnc(Nc3ccncc3)n2)c(CC2CC2)n1 (library stock concentration (final ~1000-fold dilution): 10 mM)
[2]; agonist: LPS (TLR4) 0.1 ug/mL
  NF-kB SEAP reporter activity: 4.13
[2]; [6]
  NF-kB SEAP reporter activity: 0.366
[2]; [7]
  NF-kB SEAP reporter activity: 0.814
[2]; [8]
  NF-kB SEAP reporter activity: 1.66

## Nc1ncc(-c2ccnc(Nc3ccncc3)n2)c(CC2CC2)n1 (library stock concentration (final ~1000-fold dilution): 10 mM)
[3]; agonist: LPS (TLR4) 0.1 ug/mL
  NF-kB SEAP reporter activity: 4.89
[3]; [6]
  NF-kB SEAP reporter activity: 0.424
[3]; [7]
  NF-kB SEAP reporter activity: 0.975
[3]; [8]
  NF-kB SEAP reporter activity: 1.51

## CCNC1CC(C)S(=O)(=O)c2sc(S(N)(=O)=O)cc21.Cl (stereo unspecified)
[1]; library stock concentration (final ~1000-fold dilution): 10 mM water, cytotoxicity flag (confluency mask): not cytotoxic, agonist: Imiquimod (TLR7) […]
  NF-kB SEAP reporter activity: 0.908
[1]; library stock concentration (final ~1000-fold dilution): 10 mM water, cytotoxicity flag (confluency mask): not cytotoxic, agonist: MPLA (TLR4) […]
  NF-kB SEAP reporter activity: 0.982

## CCNC1CC(C)S(=O)(=O)c2sc(S(N)(=O)=O)cc21.Cl (stereo unspecified) (library stock concentration (final ~1000-fold dilution): 10 mM water)
[2]; agonist: LPS (TLR4) 0.1 ug/mL
  NF-kB SEAP reporter activity: 1.49
[2]; [6]
  NF-kB SEAP reporter activity: 1.13
[2]; [7]
  NF-kB SEAP reporter activity: 1.09
[2]; [8]
  NF-kB SEAP reporter activity: 0.997

## CCc1ccc(OCc2ccccc2C(=O)Nc2ccc3nc(C)cc(N)c3c2)cc1.Cl (library stock concentration (final ~1000-fold dilution): 10 mM)
[3]; agonist: LPS (TLR4) 0.1 ug/mL
  NF-kB SEAP reporter activity: 0.212
[3]; [6]
  NF-kB SEAP reporter activity: 0.198
[3]; [7]
  NF-kB SEAP reporter activity: 0.0939
[3]; [8]
  NF-kB SEAP reporter activity: 0.336

## CCc1ccc(OCc2ccccc2C(=O)Nc2ccc3nc(C)cc(N)c3c2)cc1.Cl
[1]; [9]
  NF-kB SEAP reporter activity: 0.265
[1]; [10]
  NF-kB SEAP reporter activity: 0.216

## CCCN1CCCCC1C(=O)Nc1c(C)cccc1C (stereo unspecified)
[1]; [5]
  NF-kB SEAP reporter activity: 1.09

## CCCN1CCCCC1C(=O)Nc1c(C)cccc1C (stereo unspecified) (library stock concentration (final ~1000-fold dilution): 10 mM)
[2]; agonist: LPS (TLR4) 0.1 ug/mL
  NF-kB SEAP reporter activity: 1.03
[2]; [6]
  NF-kB SEAP reporter activity: 1.03
[2]; [7]
  NF-kB SEAP reporter activity: 0.952
[2]; [8]
  NF-kB SEAP reporter activity: 1.06

## Cc1ccc(C(=O)N(CCCN)C(c2nc3cc(Cl)ccc3c(=O)n2Cc2ccccc2)C(C)C)cc1 (stereo unspecified)
[1]; [9]
  NF-kB SEAP reporter activity: 1.41
[1]; [10]
  NF-kB SEAP reporter activity: 0.878

## Cc1ccc(C(=O)N(CCCN)C(c2nc3cc(Cl)ccc3c(=O)n2Cc2ccccc2)C(C)C)cc1 (stereo unspecified) (library stock concentration (final ~1000-fold dilution): 10 mM)
[3]; agonist: LPS (TLR4) 0.1 ug/mL
  NF-kB SEAP reporter activity: 0.331
[3]; [6]
  NF-kB SEAP reporter activity: 0.254
[3]; [7]
  NF-kB SEAP reporter activity: 0.0886
[3]; [8]
  NF-kB SEAP reporter activity: 0.27

## COC1C(=O)C2(C)C(OC)CC3OCC3(OC(C)=O)C2C(OC(=O)c2ccccc2)C2(O)CC(OC(=O)C(O)C(NC(=O)OC(C)(C)C)c3ccccc3)C(C)=C1C2(C)C (stereo unspecified)
[1]; [4]
  NF-kB SEAP reporter activity: 1.57
[1]; [5]
  NF-kB SEAP reporter activity: 1.25

## COC1C(=O)C2(C)C(OC)CC3OCC3(OC(C)=O)C2C(OC(=O)c2ccccc2)C2(O)CC(OC(=O)C(O)C(NC(=O)OC(C)(C)C)c3ccccc3)C(C)=C1C2(C)C (stereo unspecified) (library stock concentration (final ~1000-fold dilution): 10 mM)
[2]; agonist: LPS (TLR4) 0.1 ug/mL
  NF-kB SEAP reporter activity: 1.71
[2]; [6]
  NF-kB SEAP reporter activity: 1.2
[2]; [7]
  NF-kB SEAP reporter activity: 1.01
[2]; [8]
  NF-kB SEAP reporter activity: 0.912

## Oc1ccc(Nc2nc(-c3ccc(Cl)cc3)cs2)cc1 (library stock concentration (final ~1000-fold dilution): 10 mM)
[2]; agonist: LPS (TLR4) 0.1 ug/mL
  NF-kB SEAP reporter activity: 0.311
[2]; [6]
  NF-kB SEAP reporter activity: 0.27
[2]; [7]
  NF-kB SEAP reporter activity: 0.227
[2]; [8]
  NF-kB SEAP reporter activity: 0.157

## O=C(NCc1cccc(O)c1)Nc1nc(-c2ccncc2)cs1 (library stock concentration (final ~1000-fold dilution): 10 mM)
[2]; agonist: LPS (TLR4) 0.1 ug/mL
  NF-kB SEAP reporter activity: 1.01
[2]; [6]
  NF-kB SEAP reporter activity: 1.21
[2]; [7]
  NF-kB SEAP reporter activity: 1.24
[2]; [8]
  NF-kB SEAP reporter activity: 1.88

## Cc1cccc(Nc2nc(-c3ccncc3)cs2)c1
[1]; [4]
  NF-kB SEAP reporter activity: 1.89
[1]; [5]
  NF-kB SEAP reporter activity: 2.08

## Oc1ccc(Nc2nc(-c3ccc(Cl)cc3)cs2)cc1
[1]; [4]
  NF-kB SEAP reporter activity: 0.665
[1]; [5]
  NF-kB SEAP reporter activity: 0.836

## O=C(NCc1cccc(O)c1)Nc1nc(-c2ccncc2)cs1
[1]; [4]
  NF-kB SEAP reporter activity: 1.3
[1]; [5]
  NF-kB SEAP reporter activity: 1.45

## Cc1cccc(Nc2nc(-c3ccncc3)cs2)c1 (library stock concentration (final ~1000-fold dilution): 10 mM)
[2]; agonist: LPS (TLR4) 0.1 ug/mL
  NF-kB SEAP reporter activity: 2.85
[2]; [6]
  NF-kB SEAP reporter activity: 1.3
[2]; [7]
  NF-kB SEAP reporter activity: 0.662
[2]; [8]
  NF-kB SEAP reporter activity: 1

## CCCOc1ccc(S(=O)(=O)NCCC2CCCN2C)cc1-c1nc(=O)c2c([nH]1)c(CCC)nn2C (stereo unspecified) (library stock concentration (final ~1000-fold dilution): 10 mM)
[2]; agonist: LPS (TLR4) 0.1 ug/mL
  NF-kB SEAP reporter activity: 1.02
[2]; [6]
  NF-kB SEAP reporter activity: 0.517
[2]; [7]
  NF-kB SEAP reporter activity: 0.99
[2]; [8]
  NF-kB SEAP reporter activity: 1.14

## CCCOc1ccc(S(=O)(=O)NCCC2CCCN2C)cc1-c1nc(=O)c2c([nH]1)c(CCC)nn2C (stereo unspecified)
[1]; [4]
  NF-kB SEAP reporter activity: 1.42
[1]; [5]
  NF-kB SEAP reporter activity: 1.28

## COc1cc(F)c(F)c(Nc2ccc(I)cc2F)c1NS(=O)(=O)C1(CC(O)CO)CC1 (stereo unspecified) (library stock concentration (final ~1000-fold dilution): 10 mM)
[2]; agonist: LPS (TLR4) 0.1 ug/mL
  NF-kB SEAP reporter activity: 1.01
[2]; [6]
  NF-kB SEAP reporter activity: 0.915
[2]; [7]
  NF-kB SEAP reporter activity: 0.342
[2]; [8]
  NF-kB SEAP reporter activity: 0.427

## COc1cc(F)c(F)c(Nc2ccc(I)cc2F)c1NS(=O)(=O)C1(CC(O)CO)CC1 (stereo unspecified)
[1]; [4]
  NF-kB SEAP reporter activity: 0.885
[1]; [5]
  NF-kB SEAP reporter activity: 0.968

— the supplement of paper PMC10037445
